# Screening results (PubChem BioAssay)
# TRHR enhancer – qHTS for Small Molecule Agonists and Allosteric Enhancers of Human TRH Receptor: Primary Screen for Enhancers; AID 493056, 2011; TRHR cells, fluo-8 calcium fluorescence, EC20 TRH enhancement; 360,000 compounds, 0.66% hits; Thyrotropin-releasing hormone receptor (Homo sapiens), P34981; enhancement, % at 2 µM; in the data active = enhancement above about 30%
# Target sequence (P34981 whole entry, looked up): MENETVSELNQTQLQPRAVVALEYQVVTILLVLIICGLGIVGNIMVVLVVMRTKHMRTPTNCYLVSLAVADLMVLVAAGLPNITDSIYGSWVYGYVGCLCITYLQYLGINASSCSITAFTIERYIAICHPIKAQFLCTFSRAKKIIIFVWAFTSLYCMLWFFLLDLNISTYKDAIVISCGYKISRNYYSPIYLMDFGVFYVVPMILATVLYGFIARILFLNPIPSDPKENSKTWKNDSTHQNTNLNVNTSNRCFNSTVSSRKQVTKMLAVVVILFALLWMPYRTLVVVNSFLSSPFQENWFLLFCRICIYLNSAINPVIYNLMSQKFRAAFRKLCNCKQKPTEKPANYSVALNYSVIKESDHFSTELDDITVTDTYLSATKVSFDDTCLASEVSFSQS
#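 TRHR-expressing cells loaded with fluo-8 calcium dye were read kinetically (ex 480/em 530) during compound addition, then stimulated with an EC20 of TRH (10 nM final). Enhancement of the Gq-mediated intracellular calcium response was scored.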
# D1 ag – Allosteric Agonists of the Human D1 Dopamine Receptor: qHTS; D(1A) dopamine receptor (Homo sapiens), P21728; HEK293 T-REx D1 cells, calcium flux, agonist mode; activation, % at 2 µM; 360,000 compounds, 1% hits
#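 Agonism was scored from calcium flux recorded over 180 s (1 read/s) after pintool compound addition, following a 10-cycle baseline. Cells were inducible force-coupled HEK293 TREx D1, plated overnight at 30 C and loaded with no-wash calcium dye.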
# TRHR ag – qHTS for Small Molecule Agonists and Allosteric Enhancers of Human TRH Receptor: Primary Screen for Agonists; AID 493084, 2011; TRHR cells, calcium flux fluo-8, FDSS agonist mode; activation, % at 2 µM; 360,000 compounds, 0.18% hits
#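 Fluo-8-loaded TRHR cells; 10 s baseline, compound added, kinetic Ca2+ fluorescence read 1/s, agonist mode.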
# D1 PAM – Potentiators of Human D1 Dopamine Receptor: qHTS | potentiation, % at 10 µM | HEK293 TREx D1 cells, calcium flux, dopamine EC20 potentiation | D(1A) dopamine receptor (Homo sapiens), P21728 | 360,000 compounds, 0.036% hits | AID 504651, 2011; in the data active = potentiation above about 30%
# D1 antag – Antagonist of Human D 1 Dopamine Receptor: qHTS. D(1A) dopamine receptor (Homo sapiens), P21728. HEK293 TREx D1 cells, calcium flux, dopamine EC80; hits give low values. activity change, negative = inhibition, % at 10 µM. 360,000 compounds, 3.2% hits; in the data active = activity change below about -30%
#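 Calcium flux readout: force-coupled, inducible Hek293 Trex D1 line, cells induced overnight at 30 C with tetracycline, dye-loaded 30–90 min at RT. Antagonism scored against EC80 dopamine challenge given 180 s after compound.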
# Numbers stand for hits; i = inactive; nt = no result shown. Compounds with a hit are over-represented: about 4.7% of the library has one in this group of screens. Cut-off read from the data, not from the text of the source, unless noted: active = activation above about 30%; inactive = the rest.
SMILES,TRHR enhancer,D1 ag,TRHR ag,D1 PAM,D1 antag
CCc1cccc(C)c1NS(=O)(=O)c1cc2[nH]c(=O)c(=O)[nH]c2cc1C,i,i,i,i,i
COc1ccc(S(=O)(=O)N2CCC(O)(c3ccc(Cl)cc3)CC2)cc1,i,i,i,i,-36
COc1cc(/C=C2\SC(=S)N(NC(=O)c3ccccc3OC)C2=O)ccc1O,i,49,i,i,i
O=C(COC(=O)COc1ccc(Cl)cc1)NC1CCCC1,i,i,i,i,-33
O=[N+]([O-])c1ccc(/C=C/C2=NN(c3ccccc3)C(c3ccco3)C2)cc1 (stereo not drawn),i,213,i,i,-68
O=C(CSc1nnc(NC(=O)c2ccc(F)cc2F)s1)NC1CC1,i,i,i,i,i
CCn1cc(C(=O)O)c(=O)c2cc(F)c(N3CCNCC3)cc21,i,i,i,i,-48
CCOC(=O)c1sc(NC(C)=O)cc1C,i,i,i,i,i
CC(C)C(=O)Nc1sc2c(c1C(N)=O)CCN(Cc1ccccc1)C2,i,i,i,i,i
Cc1ccc(/C=N/NC(=O)c2nnn(-c3nonc3N)c2-c2cccs2)cc1,i,163,i,i,i
CC(C)(C)OC(=O)NCCCCCc1nnc(SCC(N)=O)o1,i,i,i,i,-39
CCOc1ccc(NC(=O)C(C)n2c(=O)cc(C)c3c(C)nn(-c4ccccc4)c32)cc1 (stereo not drawn),i,i,i,i,i
CCOc1ccc(-c2nc(CSCC(=O)N3CCN(c4cccc(C(F)(F)F)c4)CC3)c(C)o2)cc1,i,i,i,i,i
O=C(CNCCO)N1N=C(c2cccs2)CC1c1cccs1 (stereo not drawn),i,i,i,i,i
CCOc1ccccc1C(=O)N1CCC(c2nc3ccccc3o2)CC1,i,i,i,i,i
CCOc1ccccc1-c1noc(CCCC(=O)Nc2cccc(C(F)(F)F)c2)n1,i,i,i,i,i
Cc1ccc(/C=N/n2c(-c3cccc(Cl)c3)n[nH]c2=S)o1,i,i,i,i,-35
CCCN1C(=O)C(Cc2nc3ccccc3c(=O)n2CC)c2cc(Br)ccc21 (stereo not drawn),i,i,i,i,i
COc1ccccc1NC(=O)Cn1c(=O)n(Cc2cccs2)c(=O)c2cccnc21,i,i,i,i,i
CC(=O)c1cccc(OCC(O)CNCC2COc3ccccc3O2)c1 (stereo not drawn),i,45,i,i,-48
CCc1ccc(Nc2n[n+](-c3ccccc3)c(-c3ccc(N(CC)CC)cc3)s2)cc1,i,i,i,i,i
CC(C)c1ccc(/C=C2\Oc3c(ccc(O)c3CN3CCN(C)CC3)C2=O)cc1,i,68,i,i,i
CCOc1ccc(C(=O)Nc2ccc(N3CCN(C(C)=O)CC3)cc2)cc1[N+](=O)[O-],i,i,i,i,i
N=c1n(CC(=O)c2cccs2)c2ccccc2n1Cc1ccccc1,i,47,i,i,i
CN1CCN(C(=O)c2c(NC(=O)c3ccco3)sc3c2CCC(C(C)(C)C)C3)CC1 (stereo not drawn),i,34,i,i,i
SMILES,TRHR enhancer,D1 ag,TRHR ag,D1 PAM,D1 antag
O=C(CCCOc1ccccc1)N1CCc2ccccc2C1,i,i,i,i,i
CC(C)(C)c1ccc(/C=N/NC(=O)C2CCCC2)cc1,i,i,i,i,-47
COc1ccc(-n2c(/C=C/c3cccc(C(F)(F)F)c3)nc3ccccc3c2=O)cc1Cl,i,i,i,i,i
CCc1ccc(NC(=O)CCS(=O)(=O)c2ccc3c(c2)oc(=O)n3C)cc1,i,i,i,i,-37
CCOC(=O)c1sc(NC(=O)Nc2ccccc2Cl)cc1C,i,i,i,i,-39
Cc1c(/C=N/NC(=O)c2cccs2)c2ccccc2n1Cc1ccccc1Cl,i,i,i,i,-99
CN(C)CCNc1nc2sc3c(c2c(=O)n1CCc1ccccc1)CCCCC3,i,106,i,i,-35
COc1cc(S(=O)(=O)N2CCN(Cc3cccs3)CC2)ccc1NC(C)=O,i,i,i,nt,i
COc1ccc(NC(=O)Cn2ccn(Cc3ccccc3)c(=O)c2=O)cc1Cl,i,i,i,i,i
O=C(CCCn1c(SCC(=O)Nc2ccccc2Cl)nc2ccccc2c1=O)NCC1CCCO1 (stereo not drawn),i,i,i,i,-33
COc1ccc(CCNC(=O)c2cc3c(=O)n(C)c4cc(Cl)ccc4c3s2)cc1OC,i,i,i,i,i
CN1CCN(CC(=O)Nc2cc(N(C)C)nc3ccccc23)CC1,i,i,i,i,-31
CC(O)CNc1nc2sc3c(c2c(=O)n1Cc1ccco1)CCCCC3 (stereo not drawn),i,34,i,i,i
Cc1c(O)ccc(/C(Cc2ccc3ccccc3n2)=N\O)c1O,i,i,i,i,-31
Cc1cc(OCC(=O)OCC(=O)N2CCc3ccccc32)ccc1Cl,i,i,i,i,i
Cn1nc(C(F)(F)F)c2cc(NC(=O)OCc3ccc(F)cc3)sc21,i,i,i,i,i
COc1ccccc1NS(=O)(=O)c1cc(NC(=O)c2cccs2)ccc1N1CCOCC1,i,i,i,i,-30.1
Cc1ccc(S(=O)(=O)N2CCC(=O)N(C(CO)Cc3ccccc3)CC2)cc1 (stereo not drawn),i,i,i,i,-43
O=C(C1CC1)N1CCc2cc(Br)cc(S(=O)(=O)NCc3ccco3)c21,i,i,i,i,-31
O=[N+]([O-])c1ccc(N2CCN(Cc3ccc([N+](=O)[O-])o3)CC2)cc1,i,i,i,i,-33
Cc1ccc(C2=NN(C(=O)CNCCO)C(c3cccs3)C2)cc1 (stereo not drawn),i,i,i,i,-32.6
CCc1cc2c(COC(=O)c3cccc(S(C)(=O)=O)c3)cc(=O)oc2cc1O,i,i,i,i,i
c1cncc(-c2ccnc3ncnn23)c1,33,i,i,i,i
CCCOc1ccc(OCCCCNC(C)CC)cc1 (stereo not drawn),i,i,i,i,-54
Fc1ccc(N2CCN(Cc3nnc(-c4ccccc4Cl)o3)CC2)cc1,i,i,i,i,i
